# Screening results: PubChem, Broad Institute
# ROS inducer: cancer cell ROS induction; U2OS ROS induction, H2DCF-DA fluorescence; hit rate 2% among 46,000; ROS induction (% of piperlongumine), % at 10 µM; AID 624156; in the data active means ROS induction above about 79%, passing the limit was not always enough;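 further: 0% = DMSO vehicle median and 100% = reference compound median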
# BJeLR viab HTS: BJeLR cell viability reduction | viability loss activity score, % (concentration not given with the values) | AID 2275 | hit rate 0.64% among 30,000 | BJeLR fibroblasts viability, CellTiterGlo ATP luminescence, 48 h; HRASV12, hTERT and SV40 LT/ST transformed; in the data active means viability loss activity score above about 50%;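 further: higher score means fewer live cells and less ATP luminescence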
# MITF inhib: blocks MITF activity; inhibition, % (no concentration beside the values); TRPM1 promoter luciferase, luminescence, 24 h; hit rate 0.28% among 37,000; in the data active means inhibition above about 85%;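 further: human melanocyte line stably carrying TRPM1 promoter luciferase reporter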
# YB-1 expr inh: YB-1 expression inhibition. U2OS, qRT-PCR YB-1 vs CDIP delta delta Cp, 16 h; stronger effect = higher value; zero = DMSO, each unit about twofold. hit rate 0.37% among 30,000. delta delta Cp (YB-1 minus CDIP) (test concentration not listed). AID 434959;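 active means delta delta Cp rounded down to an integer at or above 3, about 3 SD of DMSO wells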;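 further: higher means less YB-1 transcript or more CDIP transcript relative to DMSO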
# The depositor's hits bear a star; x = not tested or not shown. Most compounds without a hit are left out; they make up all but 2.5% or so of the library.
SMILES,ROS inducer,BJeLR viab HTS,MITF inhib,YB-1 expr inh
C[C@H](CO)N1C[C@H](C)[C@H](CN(C)Cc2ccc(-c3ccccc3)cc2)Oc2ccc(NC(=O)Cc3ccccc3)cc2CC1=O,28,x,37,0.23
C[C@@H]1CCCCO[C@@H](CN(C)S(=O)(=O)c2ccccc2)[C@@H](C)CN([C@H](C)CO)C(=O)c2cc(NC(=O)c3ccccc3)ccc2O1,132*,x,19,-0.19
COCCOC(=O)N1C(=O)[C@@]2(c3cc(C#CC4=CCCCC4)ccc31)[C@H](C(N)=O)[C@H]1C(=O)O[C@H](c3ccccc3)[C@H](c3ccccc3)N1[C@@H]2c1ccc(O)cc1,6,x,x,-0.044
O=C(Nc1ccc([N+](=O)[O-])cc1Cl)c1cc(Cl)ccc1O,-8,99*,106*,0.039
CCSC1=C(C#N)C(c2ccc(C(C)C)cc2)C2=C(CCCC2=O)N1 (stereo not drawn),x,-11,x,x
CC(NC(=O)c1cnn2c(C(F)(F)F)cc(-c3cccs3)nc12)c1ccccc1 (stereo not drawn),85*,-8,x,x
C[C@@H]1CN([C@@H](C)CO)C(=O)c2cccc(NC(=O)CCCCCC(=O)Nc3ccccc3N)c2O[C@@H]1CN(C)Cc1ccc(Oc2ccccc2)cc1,136*,x,2,-0.16
O=C(CSc1ccc(-c2ccncc2)nn1)Nc1ccccc1,-1,-3,x,x
C[C@H](CO)N1C[C@H](C)[C@@H](CN(C)Cc2ccc(Oc3ccccc3)cc2)Oc2c(NS(C)(=O)=O)cccc2C1=O,92*,1,-11,-0.35
COC(/C=C/C(OC(C)=O)C(C)OC(C)=O)C(O)C1CC=CC(=O)O1 (stereo not drawn),105*,-3,-16,0.11
O=C(Cn1c(=O)n(-c2ccccc2)c(=O)c2sccc21)NCc1ccco1,x,3,x,x
Cc1nn(C)c(C)c1S(=O)(=O)N1CCN(c2ccccc2)CC1,x,2,x,x
COc1ccc(NC(=O)Nc2ccc3c(c2)CC(=O)N([C@@H](C)CO)C[C@@H](C)[C@@H](CN(C)C(=O)NC2CCCCC2)O3)cc1,15,x,-13,0.44
C[C@@H]1CN([C@H](C)CO)C(=O)Cc2cc(NC(=O)c3ccncc3)ccc2O[C@H]1CN(C)Cc1ccc(Oc2ccccc2)cc1,127*,x,2,-0.0039
CC(C)NC(=O)Nc1ccc2c(c1)CC(=O)N([C@@H](C)CO)C[C@H](C)[C@H](CN(C)C(=O)Nc1ccc(F)cc1)O2,111*,x,-2,-0.68
COC(=O)C(CC#Cc1ccc2c(c1)[C@]1(C(=O)N2)[C@H](C(=O)NC[C@H](O)c2ccccc2)[C@H]2C(=O)O[C@H](c3ccccc3)[C@H](c3ccccc3)N2[C@@H]1c1ccccc1OCCO)C(=O)OC,113*,x,x,0.14
O=C(NCCSc1c(-c2ccccc2)[nH]c2ccccc12)c1ccc(N2C(=O)CCC2=O)cc1,x,-1,x,x
O=C(NC(=S)Nc1ccc(N2CCCCC2)cc1)c1ccccc1,x,2,x,x
C[C@H](CO)N1C[C@H](C)[C@@H](CN(C)Cc2ccc(Oc3ccccc3)cc2)Oc2c(NS(=O)(=O)c3ccc(Cl)cc3)cccc2C1=O,112*,-5,34,-0.22
C[C@H]1CN([C@@H](C)CO)C(=O)c2cc(NC(=O)Cc3ccccc3)ccc2O[C@@H]1CN(C)Cc1ccc(Oc2ccccc2)cc1,190*,-2,10,-0.31
Cc1cc[n+](Cc2ccccn2)c(N)c1,-9,6,0,-0.038
COc1cc(O)c2c(=O)c(OC)c(-c3cc(O)c(OC)c(OC)c3)oc2c1,11,-6,-8,0.71
COc1ccc(S(=O)(=O)NCc2csc(-c3ccccc3)n2)cc1OC,-14,1,x,x
Nc1ccccc1SCc1cccc(Cl)c1F,-17,2,x,x
Cc1cccc(N2CCN(C(=O)C(NS(=O)(=O)c3cccc4nsnc34)C(C)C)CC2C)c1 (stereo not drawn),x,-2,x,x
SMILES,ROS inducer,BJeLR viab HTS,MITF inhib,YB-1 expr inh
CCOc1cc(/C=C2\SC(=O)N(Cc3ccc(F)cc3)C2=O)ccc1O,10,-7,x,x
CCCc1nn(C)c2c(=O)[nH]c(-c3cc(S(=O)(=O)N4CCN(C)CC4)ccc3OCC)nc12,5,-3,4,-0.043
O=C(Nc1ccccc1)OCc1cc(-c2ccccc2)c(C(F)(F)F)s1,-1,-1,x,x
O=C(NCCc1ccccc1)c1ccc2c(c1)sc1nc(-c3ccccc3)cn12,53,3,x,x
CC(C)NS(=O)(=O)c1ccc(Cl)s1,x,-3,x,x
COc1ccc(S(=O)(=O)Nc2ccc3c(c2)CC(=O)N([C@@H](C)CO)C[C@@H](C)[C@@H](CN(C)C(=O)Nc2ccc4c(c2)OCO4)O3)cc1,81*,x,-3,-0.039
C[C@@H]1CN([C@@H](C)CO)C(=O)c2cccc(NC(=O)c3ccc(-c4nccs4)cc3)c2O[C@@H]1CN(C)Cc1ccc(-c2ccccc2)cc1,67,2,-5,-0.13
Cc1nn(Cc2cccc3ccccc23)c(C)c1NC(=O)C1CC1c1ccccc1 (stereo not drawn),0,-1,x,x
Cc1ccc(S(=O)(=O)c2ccc(C)cc2)cc1,-1,0,5,0.26
CC1C/C(=C/c2ccncc2)C(=O)/C(=C/c2ccncc2)C1 (stereo not drawn),x,5,x,x
C[C@H](CO)N1C[C@H](C)[C@H](CN(C)C(=O)Nc2ccccc2)Oc2ccc(NC(=O)Cc3ccccc3)cc2CC1=O,-2,x,-3,4.6*
CCN1C(=O)C2(c3ccccc31)c1c(oc3ccccc3c1=O)C(=O)N2CCO (stereo not drawn),-10,-3,x,x
C=CCNC(=O)[C@H]1[C@@H]2C(=O)O[C@@H](c3ccccc3)[C@@H](c3ccccc3)N2[C@@H](c2ccccc2OCCO)[C@]12C(=O)N(C(=O)OCCOC)c1ccc(C#CC3(O)CCCCCC3)cc12,95*,x,x,0.25
COc1ccc(OC)c(C(O)CNC(=O)CN)c1 (stereo not drawn),122*,3,-9,-0.42
O=C(NCc1ccccc1)[C@@]1(CCS(=O)(=O)c2ccccc2)N=C(c2ccc(OCCCO)cc2)O[C@H]1c1ccccc1,78*,x,x,-0.33
Cc1noc(C)c1NC(=O)N(C)C[C@H]1Oc2ccc(NC(=O)NC3CCCCC3)cc2CC(=O)N([C@@H](C)CO)C[C@@H]1C,104*,x,-14,0.19
CNC[C@@H]1Oc2ccc(NC(=O)NC(C)C)cc2CC(=O)N([C@H](C)CO)C[C@@H]1C,127*,x,-6,-0.17
CCOC(=O)C(C)Sc1ncnc2c1nnn2-c1ccc(OC)cc1 (stereo not drawn),179*,5,x,x
CCOC(=O)c1nnn2c1nc(N(CC)CC)c1ccccc12,37,0,8,-0.57
C/C=C(\C)C(=O)OC1C(OC(=O)/C=C(/C)CC(=O)O)C2(CO)C(O)CC3(C)C(=CCC4C5(C)CCC(OC6OC(C(=O)O)C(O)C(OC7OC(C)C(O)C(OC8OC(CO)C(O)C(O)C8O)C7O)C6O)C(C)(C)C5CCC43C)C2CC1(C)C (stereo not drawn),-24,67*,98*,0.75
Cc1ccc(Cn2cc3c(n2)-c2c(oc(C(=O)NCCCN4CCCCCC4)c2C)CC3)cc1,-14,11,x,x
